Assay [1] concerns the target Cellular tumor antigen p53 (Homo sapiens) (UniProt P04637). Kind of assay: TOX21_p53_BLA_p5_ratio: Tox21 HCT-116 p53 Agonism Beta-lactamase Assay, Ratio, Phase 5 (AID 2283599). In short, it runs like this:
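HCT-116 cells carrying a p53-inducible beta-lactamase reporter were seeded at 4000 cells/well and dosed after 5 h with compound in DMSO (217-fold dilution). After 16 h at 37C, CCF4-AM substrate was added for 2 h, and the 460/530 nm emission ratio was scored as gain-of-signal versus DMSO.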

A short description of assay [2]: TOX21_p53_BLA_p5_viability: Viability Assessment in the Tox21 HCT-116 p53 Agonism Beta-lactamase Assay, Phase 5 (AID 2283600). In short, it runs like this:
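Decreased CellTiter-Glo luminescence denotes lost viability. Exposure: 16 h at 37C, 5% CO2, with compounds from DMSO stocks diluted 217-fold in wells of 4000 cells.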

In assay [3] the target is Cellular tumor antigen p53 (Homo sapiens) (UniProt P04637). Nature of the assay: TOX21_p53_BLA_p4_ratio: Tox21 HCT-116 p53 Agonism Beta-lactamase Assay, Ratio, Phase 4 (AID 2283601). In short, it runs like this: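 HCT116 cells carrying an inducible beta-lactamase reporter were plated at 4000 cells/well, rested 5 h, then exposed to compounds in DMSO (217-fold dilution) for 16 h at 37C. CCF4-AM substrate was loaded 2 h at room temperature; 460/530 nm emission ratio scored gain-of-signal versus DMSO.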
Cellular tumor antigen p53 (Homo sapiens), sequence (P04637 whole entry, looked up): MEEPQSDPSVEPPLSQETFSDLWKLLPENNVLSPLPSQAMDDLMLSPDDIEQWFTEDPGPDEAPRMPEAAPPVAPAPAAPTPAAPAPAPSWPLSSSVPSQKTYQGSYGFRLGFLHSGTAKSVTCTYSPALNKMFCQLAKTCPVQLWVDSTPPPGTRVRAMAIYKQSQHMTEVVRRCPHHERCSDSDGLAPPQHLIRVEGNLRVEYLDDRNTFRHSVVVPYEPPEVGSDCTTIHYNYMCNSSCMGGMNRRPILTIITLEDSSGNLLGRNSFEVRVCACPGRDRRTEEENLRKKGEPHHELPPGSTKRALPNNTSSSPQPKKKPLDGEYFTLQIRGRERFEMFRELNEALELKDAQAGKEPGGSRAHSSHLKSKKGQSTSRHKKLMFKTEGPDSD

Assay [4] is described as follows: Tanguay_ZF_120hpf_MORT_legacy: (Legacy) Oregon State University Tanguay Lab 120 Hour Post-fertilization zebrafish Assay for Mortality (AID 2283633).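 On AC50: fitted as increase in binary mortality versus DMSO negative control.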 In short, it runs like this:
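Dechorionated Tropical 5D wild-type zebrafish embryos, one per well from 6 hpf, static exposure in 0.64% DMSO at 28C until 120 hpf. Mortality scored as binary by brightfield microscopy at 24 and 120 hpf.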

Assay [5] is described as follows: Tanguay_ZF_120hpf_YSE_legacy: (Legacy) Oregon State University Tanguay Lab 120 Hour Post-fertilization zebrafish Assay for Yolk Sac Edema (AID 2283634).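 On AC50: actives raise the incidence of yolk sac edema above the DMSO baseline.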 In short, it runs like this: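 Dechorionated Tropical 5D wild-type zebrafish embryos were exposed statically, one per well, from 6 to 120 hpf at 28C in 0.64% DMSO. Yolk sac edema was scored present/absent by brightfield at 120 hpf, and dead embryos were excluded.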

A short description of assay [6]: Tanguay_ZF_120hpf_AXIS_legacy: (Legacy) Oregon State University Tanguay Lab 120 Hour Post-fertilization zebrafish Assay for Body Axis Malformation (AID 2283635).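 On AC50: potency for an increased fraction of larvae scored with body axis malformation.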 In short, it runs like this:
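Dechorionated wild-type Tropical 5D zebrafish embryos, one per well, statically exposed from 6 hpf to 120 hpf at 28C in 0.64% DMSO final. Body axis malformation scored present/absent by brightfield microscopy at 120 hpf; dead embryos excluded.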

Assay [7] can be described thus: Tanguay_ZF_120hpf_JAW_legacy: (Legacy) Oregon State University Tanguay Lab 120 Hour Post-fertilization zebrafish Assay for Jaw Malformation (AID 2283638).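 On AC50: active means more embryos with jaw malformation than DMSO controls.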 In short, it runs like this: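 Dechorionated Tropical 5D wild-type zebrafish embryos, one per well, exposed statically from 6 hpf to 120 hpf at 28C in 0.64% DMSO. Jaw malformation was scored by brightfield microscopy as present or absent. It was not scored in dead embryos.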

Assay [8] in a line: Tanguay_ZF_120hpf_OTIC_legacy: (Legacy) Oregon State University Tanguay Lab 120 Hour Post-fertilization zebrafish Assay for Otic Vesicle Malformation (AID 2283639). Put shortly: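 Brightfield scoring at 120 hpf, binary present/absent; DMSO negative control, 5uM trimethyltin chloride positive control. Static exposure at 28C, final DMSO 0.64% (vol/vol). Dead embryos not scored for malformation.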

Assay [9] is described as follows: Tanguay_ZF_120hpf_PE_legacy: (Legacy) Oregon State University Tanguay Lab 120 Hour Post-fertilization zebrafish Assay for Pericardial Edema (AID 2283640).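 On AC50: potency for increased incidence of pericardial edema versus DMSO baseline.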 Put shortly: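 Tropical 5D wild-type zebrafish embryos were statically exposed until 120 hpf at 28C, with 0.64% DMSO final. Pericardial edema was scored by brightfield as present or absent; endpoints were not scored in dead embryos.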

The nature of assay [10]: Tanguay_ZF_120hpf_PFIN_legacy: (Legacy) Oregon State University Tanguay Lab 120 Hour Post-fertilization zebrafish Assay for Pectoral Fin Malformation (AID 2283648).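 Further: each larva judged yes or no for fin defect by brightfield with dead larvae skipped.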 In short, it runs like this:
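Scoring of pectoral fin malformation was binary, made at 120 hpf on larvae exposed statically from 6 hpf after enzymatic chorion removal. Activity was fitted upward relative to DMSO controls at 0.64% (vol/vol).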

A short description of assay [11]: Tanguay_ZF_120hpf_CFIN_legacy: (Legacy) Oregon State University Tanguay Lab 120 Hour Post-fertilization zebrafish Assay for Caudal Fin Malformation (AID 2283649). In short, it runs like this:
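Dechorionated Tropical 5D wild-type embryos, one per well from 6 hpf, static exposure to 120 hpf at 28C in 0.64% DMSO. Caudal fin malformation scored by brightfield as present/absent; not scored in dead embryos.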

A short description of assay [12]: Tanguay_ZF_120hpf_PIG_legacy: (Legacy) Oregon State University Tanguay Lab 120 Hour Post-fertilization zebrafish Assay for Pigmentation Malformation (AID 2283650). Put shortly: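 Endpoint is incidence of abnormal pigmentation at 120 hpf in dechorionated 5D zebrafish exposed singly from 6 hpf at 28C, DMSO vehicle at 0.64%. Embryos dying by 24 or 120 hpf are excluded from scoring.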

Assay [13] in a line: Tanguay_ZF_120hpf_CIRC_legacy: (Legacy) Oregon State University Tanguay Lab 120 Hour Post-fertilization zebrafish Assay for Circulatory Malformation (AID 2283651). Put shortly:
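Static exposure, 6–120 hpf, 28C, sealed and dark; one dechorionated 5D embryo/well; DMSO 0.64% v/v final. Binary circulation endpoint by brightfield; dead embryos not scored.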

A short description of assay [14]: Tanguay_ZF_120hpf_SWIM_legacy: (Legacy) Oregon State University Tanguay Lab 120 Hour Post-fertilization zebrafish Assay for Swim Bladder Malformation (AID 2283654).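 Further: swim bladder malformation in each larva scored yes or no under brightfield.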 In short, it runs like this: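 Static waterborne exposure of single dechorionated Tropical 5D zebrafish embryos, 6–120 hpf, 28C, 0.64% DMSO final. Read-out: swim bladder malformation, present/absent, relative to DMSO negative control; trimethyltin chloride 5uM served as positive control.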

Assay [15] is described as follows: Tanguay_ZF_120hpf_TRUN_legacy: (Legacy) Oregon State University Tanguay Lab 120 Hour Post-fertilization zebrafish Assay for Truncated Body (AID 2283655). Put shortly: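 Dechorionated Tropical 5D wild-type embryos placed singly from 6 hpf and statically exposed to 120 hpf at 28C, final DMSO 0.64%. Truncated body scored as present/absent by brightfield; not scored in dead embryos.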

A short description of assay [16]: Tanguay_ZF_120hpf_NC_legacy: (Legacy) Oregon State University Tanguay Lab 120 Hour Post-fertilization zebrafish Assay for Notochord and Tail Malformation (AID 2283656). Put shortly:
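Binary notochord-distortion calls, made by brightfield inspection, form the read-out; activity is fitted in the positive direction against DMSO. Exposure ran statically from 6 to 120 hpf at 28C with 0.64% DMSO.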

Read-out in assay [17]: kallikrein-3 (KLK3), KLK3 (gene 354)
Kind of assay: LTEA_HepaRG_KLK3: Life Technologies and Expression Analysis (LTEA) Assay for kallikrein-3 (KLK3) using HepaRG (AID 2283652; active means hit-call score of the fitted dose curve at least 0.9, where 1 is the maximum; inactive means score below 0.9). Conditions: mRNA level, 48 h; actives raise or lower the signal. In short, it runs like this:
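KLK3 transcript levels were measured by TaqMan qRT-PCR with normalisation to three housekeeping genes. HepaRG cultures received chemicals for 48 h at up to 100 uM (half-log, 8 points, 0.5% DMSO vehicle), fitted in both directions against DMSO.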

Read-out in assay [18]: solute carrier (SLC22A6), SLC22A6 (gene 9356)
Nature of the assay: LTEA_HepaRG_SLC22A6: Life Technologies and Expression Analysis (LTEA) Assay for solute carrier (SLC22A6) using HepaRG (AID 2283653; active means hit-call score of the fitted dose curve at least 0.9, where 1 is the maximum; inactive means score below 0.9). Conditions: mRNA level, 48 h; actives raise or lower the signal. In short, it runs like this: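 Differentiated HepaRG cells exposed 48 h in serum-free induction medium to 8 half-log concentrations, top 100 uM, in 0.5% DMSO; SLC22A6 mRNA by Fluidigm qRT-PCR normalized to ACTB, GAPDH, POLR2A, fitted bidirectionally versus DMSO.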

Read-out in assay [19]: solute carrier (SLC10A1), SLC10A1 (gene 6554)
Kind of assay: LTEA_HepaRG_SLC10A1: Life Technologies and Expression Analysis (LTEA) Assay for solute carrier (SLC10A1) using HepaRG (AID 2283657; active means hit-call score of the fitted dose curve at least 0.9, where 1 is the maximum; inactive means score below 0.9). As to conditions: mRNA level, 48 h; actives raise or lower the signal. In short, it runs like this: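 Cryopreserved HepaRG cells are thawed, plated and cultured 48 h; medium is then switched to serum-free induction medium and chemicals added (8 points, max 100 uM, 0.5% DMSO). After 48 h, RNA is isolated and SLC10A1 quantified by qRT-PCR.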

Read-out in assay [20]: matrix metalloproteinase-1 (MMP1), MMP1 (gene 4312)
Kind of assay: LTEA_HepaRG_MMP1: Life Technologies and Expression Analysis (LTEA) Assay for matrix metalloproteinase-1 (MMP1) using HepaRG (AID 2283658; active means hit-call score of the fitted dose curve at least 0.9, where 1 is the maximum; inactive means score below 0.9). Conditions: mRNA level, 48 h; actives raise or lower the signal. Put shortly:
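Differentiated human HepaRG cells, 48 h post-plating in serum-free induction medium, were exposed 48 h to eight half-log concentrations topping at 100 uM in 0.5% DMSO, duplicate. MMP1 mRNA measured by Fluidigm TaqMan qRT-PCR, normalized to ACTB, GAPDH, POLR2A; bidirectional fits versus DMSO.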

Results on 18 compounds are retold here after PubChem BioAssay (EPA / NIEHS).

Values joined by “and” are separate entries in the source; they are usually repeats but may differ in a detail not shown here. Equal entries are not always repeated. Results filed as inconclusive are left out. Active and inactive are the calls of the source. How the source made its calls, unless noted: active means hit-call score of the fitted dose curve at least 0.9, where 1 is the maximum; inconclusive means response in the unintended direction; inactive means score below 0.9.

One may read the AC50 as the concentration giving half of the maximal activity seen. For the compound `CCC[CH2][Sn]([CH2]CCC)([CH2]CCC)[O]C(=O)c1ccccc1`, the half-maximal activity concentration (AC50) was 24.7 µM (active) in assay [1], 1.77 µM (active) in [2] and 27.2 µM (active) in [3].

Take `C(=NC1CCCCC1)=NC1CCCCC1`: the result in assay [1], in assay [2] and in [3] was inactive.

`CC(=O)[O][Hg][c]1ccccc1`: the AC50 was 2.9 µM (active) and 2.82 µM (active) and 4.64 µM (active) in assay [1]; 1.5 µM (active) and 1.56 µM (active) and 2.25 µM (active) in [2]; 7.28 µM (active) and 2.97 µM (active) and 7.86 µM (active) in [3]; 0.179 µM (active) in assay [4]. Also, the result in assay [5], in assay [6], in [7], in [8], in assay [9] and in assay [10] was inactive. For the same compound, the outcome in [11], in assay [12], in [13], in assay [14], in assay [15] and in assay [16] was inactive.

With `O=C/C=C/c1ccccc1`, the result in assay [1], in assay [2] and in [3] was inactive.

With `Clc1ccc(COC(Cn2ccnc2)c2ccc(Cl)cc2Cl)cc1` (centres undefined), the AC50 was 79.1 µM (active) and 60.7 µM (active) and 38.7 µM (active) in assay [1]; 85.2 µM (active) and 75.6 µM (active) and 36.2 µM (active) in [2]; 77.8 µM (active) and 62 µM (active) and 33.9 µM (active) in assay [3].

Regarding `O=C1C2(Cl)C3(Cl)C4(Cl)C(Cl)(Cl)C5(Cl)C3(Cl)C1(Cl)C5(Cl)C24Cl` (centres undefined), the AC50 was 83.8 µM (active) and 85 µM (active) in [1]; 82 µM (active) and 83.7 µM (active) in assay [2]; 83.2 µM (active) and 60.3 µM (active) in assay [3]; 72.1 µM (active) in assay [5]; 6.6 µM (active) in assay [6]; 8.93 µM (active) in [7]. In addition, the concentration at half-maximal activity (AC50) in assay [9] was 38.8 µM (active); in assay [15], 15.2 µM (active). The outcome in assay [4], in assay [8], in assay [10], in [11], in [12] and in assay [13] was inactive. Besides, the compound was called inactive in assay [16].

In the case of `Cc1ccccc1C(=O)Nc1cccc(OC(C)C)c1`, the result in assay [1], in [2] and in [3] was inactive.

`COc1ccc(C(O)(c2cncnc2)C2CC2)cc1` (centres undefined): the call in assay [2] and in [3] was inactive.

Turning to `COc1ccc(C=O)cc1`, the outcome in assay [1] and in assay [3] was inactive.

For `CCCCP(CCCC)CCCC`, the call in [2] and in assay [3] was inactive.

As to `CC(=O)OC(c1ccccc1)C(Cl)(Cl)Cl` (centres undefined), the result in assay [1] and in assay [3] was inactive.

As for `CNC(=O)O/N=C/C(C)(C)S(C)=O` (centres undefined), the outcome in assay [1] and in [3] was inactive.

For the compound `ClC1(Cl)C2(Cl)C3(Cl)C4(Cl)C(Cl)(Cl)C5(Cl)C3(Cl)C1(Cl)C5(Cl)C24Cl` (centres undefined), the compound was classed as inactive in assay [2], in assay [3], in assay [4], in assay [5], in assay [6] and in assay [7]. In addition, the compound was called inactive in assay [8], in assay [9], in assay [10], in [11], in assay [12] and in assay [13]. Moreover, the outcome in assay [17], in assay [18], in [14], in assay [15], in assay [16] and in [20] was inactive. Further, the half-maximal activity concentration (AC50) in assay [19] is 1.22 µM (active).

As to `COC(=O)Cc1ccccc1`, the outcome in [3] was inactive.

For the compound `CC(C)OC(=O)Nc1ccccc1`, the result in [1] and in [3] was inactive.

As to `BrCCBr`, the compound was called inactive in [2] and in [3].

In the case of `NNC(=S)NN`, the result in assay [1] and in assay [3] was inactive.

In the case of `COP(=O)(OC)O/C(=C\Cl)c1cc(Cl)c(Cl)cc1Cl`, the result in assay [1] and in assay [3] was inactive.
